GASC-1 inh: inhibitors of human GASC-1 (JMJD2C) demethylase | Q9H3R0 | GST-JMJD2C(1-420) H3K9me3 demethylation, DELFIA europium | inhibition, % at 2.35 µM | 330,000 compounds, 0.069% hits | AID 2099;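 active = more than half of a compound's replicate wells show inhibition beyond 50%, single wells judged on their own value; inconclusive = some, but no more than half, of replicates pass 50% inhibition; inactive = no replicate passes 50% inhibition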;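 also: signal counts dimethyl H3K9 product captured on neutravidin plate; 0% = median of DMSO wells and 100% = 0.3 times that DMSO median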
Exocytosis inh: blocks lytic granule exocytosis; inhibition, % at 10 µM; AID 651702; TALL-104 LAMP-1 surface exposure, flow cytometry; cells stimulated with thapsigargin and PMA; 360,000 compounds, 0.66% hits;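 active = inhibition above about 55%, limit read from the data; inconclusive = no clear call, values can overlap the other calls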
MEX-5 binding: C. elegans MEX-5 TCR-2 RNA binding activity; 300,000 compounds, 0.38% hits; MEX-5/FITC-TCR2 RNA binding, fluorescence polarization; active compounds read low; activity score (negative = inhibition of binding), % at 10 µM; Q9XUB2;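 active = inhibition past about -25% in most replicates, and total fluorescence under double the plate's negative control median, limit read from the data; inconclusive = replicates evenly split on the limit, or fluorescence at least double controls; inactive = too little inhibition in most replicates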;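 also: 0% = DMSO and -100% = 5 µM competing unlabeled TCR2 RNA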
m5-HT2A agonist: mouse HTR2A agonism via beta-arrestin recruitment. P35363. CHO-K1 mHTR2A beta-arrestin complementation, luminescence; percent of 30 µM serotonin response. activation, % at 7.6 µM. 360,000 compounds, 0.66% hits. AID 624169;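 active = activation above a run cutoff, the mean activation of all tested compounds plus 3 SD, cut at about 14% in these data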;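 also: 0% = plate median of compound wells and 100% = 30 µM serotonin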
Target sequence (P35363 whole entry, looked up): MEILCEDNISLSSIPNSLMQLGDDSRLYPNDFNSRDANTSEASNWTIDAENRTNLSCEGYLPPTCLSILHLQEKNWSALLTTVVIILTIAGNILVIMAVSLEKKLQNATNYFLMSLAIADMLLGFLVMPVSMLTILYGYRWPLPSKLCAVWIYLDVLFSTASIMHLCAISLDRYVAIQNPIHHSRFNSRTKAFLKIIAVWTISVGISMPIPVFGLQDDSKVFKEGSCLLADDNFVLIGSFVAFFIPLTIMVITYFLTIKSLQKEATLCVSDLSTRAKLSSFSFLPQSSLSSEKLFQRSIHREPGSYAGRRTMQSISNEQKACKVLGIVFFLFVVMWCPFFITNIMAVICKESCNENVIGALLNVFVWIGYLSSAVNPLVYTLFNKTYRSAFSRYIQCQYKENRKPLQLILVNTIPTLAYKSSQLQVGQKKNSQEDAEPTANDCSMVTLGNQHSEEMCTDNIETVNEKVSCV
VLA-4 inh: inhibition in a human VLA-4 binding assay | P13612 | VLA-4 expressing cells, ligand binding flow cytometry | inhibition, % (about 7 µM as worked out from the volumes in the protocol) | 330,000 compounds, 0.2% hits | AID 2557; in the data active = inhibition above about 50%
V-ATPase pHluor: alters yeast V-ATPase proton transport; response, % at 10 µM; 350,000 compounds, 0.37% hits; S. cerevisiae, pHLuorin cytosolic pH fluorescence; in the data active = response mostly above about 7.3%, no sharp cut-off; inactive = mostly below about 5.4%; also: actives read high
VATPase regulator: yeast V-ATPase proton transport regulation; shares compounds with V-ATPase pHluor; S. cerevisiae pHLuorin cytosolic pH; response, % at 10 µM; 980 compounds, 2% hits; in the data active = response above about 24%;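 also: plate controls were vehicle wells for no effect and positive control wells for full effect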
The depositor's hits bear a star; u = inconclusive; x = no result shown. In the library only some 2.2% were active in any assay of this set; here they are far more common.

SMILES	GASC-1 inh	Exocytosis inh	MEX-5 binding	m5-HT2A agonist	VLA-4 inh	V-ATPase pHluor	VATPase regulator
CCn1c(SCC(=O)Nc2nc3ccccc3s2)nnc1-c1ccc(Br)cc1	13	2	0	2	-9	15*	1
COc1ccc(NC(=O)COc2ccc(N(C)S(=O)(=O)c3ccc(Cl)cc3)cc2)cc1OC	-38	-1	4	3	-6	-3	x
CCCCCC/C=C/c1ccc([C@H]2[C@H]3C=CC[C@@H](C)[C@@H]3C(=O)N2Cc2ccccc2)c(F)c1	3	8	0	-4	4	-5	x
CC(C)(C)c1ccc(C(=O)Nc2ccccc2Cl)cc1	1	-1	1	-3	9	-2	x
COc1ccc(N(C(=O)CNC(=O)c2cccs2)C(C(=O)NC2CCCC2)c2cccnc2)cc1 (stereo not given)	-7	2	-1	0	3	-2	x
N#C/C(C(N)=O)=c1/ccc2c(c1)N1C3=C(CCCC3)CC3CCCCC31N=2 (stereo not given)	-7	x	1	x	-10	x	x
Cc1c(C(=O)NN)nn(-c2ccc(Cl)cc2)c(=O)c1C#N	1	0	x	-2	-2	1	-3
CC1CCCC(C)N1S(=O)(=O)c1ccc(Cl)cc1 (stereo not given)	-27	-8	1	-3	3	1	x
Cc1ccccc1N1CCN(C2=NC(=O)/C(=C/c3cn[nH]c3-c3ccccc3)S2)CC1	6	0	1	5	-11	8.3*	-3
COc1cccc(C(N)=O)c1	-4	-3	4	3	-11	11*	0
COc1cc(CNCc2ccc(OC)cc2OC)cc(OC)c1	9	10	2	-6	5	2	x
Cc1cc(=O)n(-c2ccc(Cl)cc2)c(=O)[nH]1	6	4	1	-2	3	4	-1
COc1ccc(/C=c2\s/c(=C/C(=O)c3ccc(C)cc3)[nH]c2=O)c(OC)c1	-1	2	-18	3	-81	-8	x
CN1C(=O)N(C)C2(c3ccccc3)Nn3c(s/c(=C/c4ccccc4)c3=O)=NC12c1ccccc1 (stereo not given)	-2	0	2	8	9	23*	0
CN(c1ccc(C(=O)NCc2ccccn2)cc1)S(=O)(=O)c1ccc(Cl)cc1	-1	-2	1	-6	0	2	x
C[C@@H]1C=C[C@](Cc2ccccc2)(C(=O)NCC2CC2)N1C(=O)c1ccccc1	8	-3	0	1	-2	11*	0
Cc1ccccc1NC(=O)CSc1nnc2ccc(-c3cccnc3)nn12	-8	-10	-5	-4	-11	10*	5
Cc1cc(-c2ccccc2)nc(N(C)NC(=O)c2ccc(Cl)cc2)c1S(C)(=O)=O	-1	-6	0	0	9	18*	-3
Oc1cccnc1SCc1ccccc1	5	2	2	0	17	0	x
CCC(C)[C@H](NC(=O)NCc1ccc(F)cc1)C(=O)O (stereo not given in full)	15	0	0	-1	6	12	x
COc1ccc(C(=O)NCCn2cc(SCC(=O)NCC3CCCO3)c3ccccc32)cc1OC (stereo not given)	-7	4	-2	2	13	8.1*	-3
CCOc1cc2[nH]c(=S)n(C3CC3)c(=O)c2cc1OCC	-38	0	-1	2	4	12*	-1
CCCCn1c(=O)[nH]c(=O)c2c1nc(-c1ccc(C)c([N+](=O)[O-])c1)n2CC	1	-6	2	11	7	9.9*	0
Cc1ccc(SCC(=O)Nc2cccnc2)cc1	-3	2	2	-3	24	3	x
O=C(CN1Cc2ccccc2C1=O)Nc1ccc2c(c1)OCCO2	4	-4	0	10	-1	11*	-3
SMILES	GASC-1 inh	Exocytosis inh	MEX-5 binding	m5-HT2A agonist	VLA-4 inh	V-ATPase pHluor	VATPase regulator
Clc1cccc(CSC2=NCCCN2)c1	16	6	0	13	-29	-2	3
Cc1nn(-c2ccc(Cl)cc2)c(=O)c2c(C)noc12	-2	-4	1	3	5	-1	-2
O=C(N/C(=C\c1ccc(Br)cc1)C(=O)N1CCOCC1)c1ccco1	-10	u	-1	-3	13	14*	-3
c1ccc(C[C@H]2CN=C(Nc3ccccc3)N2CC2CCCCCC2)cc1	7	-16	x	-6	1	2	x
Cc1c(C)c2cc(Cl)c(OCC(=O)NCCCN3CCCC3=O)cc2oc1=O	x	0	x	3	x	11*	2
Cc1cc(-c2ccccc2)nc(N(C)NC(=O)C(C)(C)C)c1S(C)(=O)=O	-16	-6	2	-2	19	0	x
O=C1CN(C(=O)CSc2nnc(Nc3ccccc3)s2)c2ccccc2N1	4	8	-10	2	1	-2	x
O=C(O)[C@H]1CCCC[C@H]1C(=O)NCCc1ccccc1	0	3	0	11	0	-5	x
C=CCN(c1ccccc1)S(=O)(=O)c1cccc(C(=O)Nc2nnc(SCC)s2)c1	-2	1	-5	2	7	11*	-1
CNc1ncnc2c1ncn2[C@H]1CN(Cc2ccco2)C[C@@H](CO)O1	x	-1	x	-6	x	x	x
CN(C)c1ccc(N=Cc2ccco2)cc1	11	9	x	-2	-16	-2	x
Cc1cc(C)c(OCC(=O)Nc2nc3ccccc3[nH]2)c(C)c1	0	2	-2	1	0	9.7*	-4
CC(C)N(CCNC(=O)c1oc(=O)c2ccccc2c1-c1ccccc1)Cc1ccco1	2	-2	0	-3	-1	-3	x
CN(C(=O)Nc1cccc(C(F)(F)F)c1)C1CCCCC1	18	-1	-1	-3	8	-4	x
CC(=O)Nc1sc2c(c1C#N)CCN(Cc1ccccc1)C2	8	3	-11	0	-22	0	x
CCn1c(SCC(=O)NCC(=O)Nc2ccc(F)cc2)nnc1-c1cccs1	1	-2	2	2	5	8.6*	-6
Cc1c(N=Cc2c(O)n(C3CCCCC3)c(=O)[nH]c2=O)c(=O)n(-c2ccccc2)n1C	-21	-3	2	3	10	19*	-31
COc1cccc(NC(=O)CN(C)S(=O)(=O)c2ccc3c(c2)NC(=O)CS3)c1	-8	-7	0	1	-1	12	4
NC(=O)c1ccccc1OCC(=O)Nc1ccc2c(c1)OCCO2	x	0	x	1	x	7.3*	0
CCCNC(=S)Nc1cccc(C(F)(F)F)c1	-21	-3	0	1	0	0	x
Cc1ccnn1CCC(=O)N1CCCC(N2CCN(c3cccc(Cl)c3)CC2)C1 (stereo not given)	3	6	-3	-5	4	0	x
O=C(NCCc1ccccc1)C(=O)N/N=C/c1ccccc1C(F)(F)F	-2	-5	-1	8	25	9.6*	-2
